According to paper PMC5540273 (PLoS ONE, 2017):

What was measured:
[1] = system: T1, JNK2
T1 construct: gene MAPK9

[2] = system: LATS1
[3] = system: LATS2
[4] = system: LCK
[5] = system: LYN
[6] = system: LIMK2
[7] = system: LTK
[8] = system: T2, LOK
T2 construct: gene STK10

[9] = system: T3, LZK
T3 construct: gene MAP3K13

[10] = system: MAK
[11] = system: MET
[12] = system: MAPKAPK2
[13] = system: MARK3
[14] = system: T4, MEK1
T4 construct: gene MAP2K1

[15] = system: MKNK1
[16] = system: T5, MLCK
T5 construct: gene MYLK3
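Note: kd values determined as follow-up on hits from a single-replicate KINOMEscan panel screen.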

COC(=O)c1c(-c2ccccc2)c2cc(Cl)ccc2c(=O)n1Cc1ccc(S(C)(=O)=O)cc1
Kd [1]: 0.044 µM

CN1CCC(n2cnc(-c3ccc(F)cc3)c2-c2ccnc(NC3CCNCC3)n2)CC1 [SB-229482]
Kd [1]: 0.17 µM

COc1ccc(-c2oc3ncnc(N)c3c2-c2ccc(OC)cc2)cc1 [SB-589132]
Kd [2]: > 10 µM

CCc1nc(-c2cccc(C)c2)c(-c2ccnc(NC(=O)c3ccccc3)c2)s1
Kd [3]: > 10 µM

Cc1ccc(NC(=O)c2cccc(C#N)c2)cc1-c1ccc(C(=O)Nc2ccncc2)cc1 [GSK1398463]
Kd [4]: 0.56 µM

COc1cc2c(Nc3cccc(NC(=O)c4ccccc4)c3)ncnc2cc1OCCCN1CCOCC1 [GSK223810]
Kd [4]: 0.39 µM | Kd [5]: 0.13 µM

CCCc1ccc(S(=O)(=O)NC2CCN(c3ccnc(Nc4ccc(OC)cc4)n3)C2)cc1 (stereo not shown) [GSK1379737]
Kd [6]: > 10 µM | Kd [7]: 8.7 µM

CNc1nccc(-c2c(-c3ccc(F)cc3)ncn2CCCN2CCOCC2)n1 [SB-222516]
Kd [6]: > 10 µM

COc1cc2ncnc(Nc3ccc(OCc4ccccc4Br)c(Cl)c3)c2cc1OC.Cl [GI261590]
Kd [8]: 2 µM

Oc1ccc2ncnc(Nc3ccc(OCc4ccccc4)cc3)c2c1 [GI262866]
Kd [7]: > 10 µM

Fc1cccc(COc2ccc(Nc3ncnc4sc(-c5ccc[nH]5)cc34)cc2Cl)c1 [GW707818]
Kd [9]: > 10 µM

O=C(NCCCN1CCCC1=O)c1cnc(NCc2cc(Cl)ccc2Cl)nc1NC1CCNCC1
Kd [10]: > 10 µM

c1ccc(-c2ccc3c(-c4ccnc(Nc5ccc6c(c5)OCCO6)n4)cnn3n2)cc1 [GW818941]
Kd [10]: > 10 µM | Kd [11]: > 10 µM

Cn1cc(-c2ccc3c(c2)CCN3C(=O)Cc2cccc(C(F)(F)F)c2)c2c(N)ncnc21 [GSK2606414]
Kd [12]: > 10 µM

CCn1c(-c2ccncc2)nc2cnccc21 [SB-735216]
Kd [13]: > 10 µM

CC(C)(C)OC(=O)NC1CCCN(c2cc(-c3ccc4c(N)n[nH]c4c3)nc(N)n2)C1 (stereo not shown) [GSK2286096]
Kd [14]: > 10 µM

C[C@H]1CC[C@@H](C(=O)Nc2ccccc2)CN1c1cc(-c2ccc3c(N)n[nH]c3c2)nc(N)n1 [GSK2283293]
Kd [11]: > 10 µM

CSc1ccc(NC2=C(c3ccccc3Cl)C(=O)NC2=O)cc1 [SB-342411]
Kd [15]: > 10 µM

Nc1n[nH]c2nnc(-c3ccccc3)cc12 [SB-517389]
Kd [16]: > 10 µM
